TDP1 inh: qHTS Assay for Inhibitors of Tyrosyl-DNA Phosphodiesterase (TDP1) | Tyrosyl-DNA phosphodiesterase 1 (Homo sapiens), Q9NUW8 | recombinant TDP1, AlphaScreen DNA substrate cleavage | Potency, µM (titrated, usually from 130 µM), inactives show at the top dose activity change, negative = inhibition, most hits filed as inhibitors | actives 0.28% (n = 350,000); further: on the % scale 0 is the no-effect control and ±100 the full control effect; nearly all actives have a fitted effect of over 40% in size
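Here, a 5' biotin and 3' phosphotyrosine-FITC DNA oligonucleotide reports Tdp1 activity: intact substrate bridges AlphaScreen beads, while cleavage leaves a 3' phosphate and drops signal. All incubations at room temperature.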
TDP1 cell CPT: qHTS for Inhibitors of human tyrosyl-DNA phosphodiesterase 1 (TDP1): qHTS in cells in presence of CPT; chicken DT40 Tdp1-/-;hTDP1 cells + 20 nM CPT, ATP luminescence, 48 h; Potency, µM (series often up to 46.2 µM), inactives show top-dose activity change, negative = growth inhibition, most hits filed as inhibitors; actives 12% (n = 420,000); AID 686979, 2013; further: on the % scale 0 is the no-effect control and ±100 the full control effect; nearly all actives have a fitted effect of over 55% in size
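Chicken DT40 Tdp1-/- cells stably complemented with human TDP1 were seeded at 400 cells/well in medium containing 20 nM camptothecin, exposed to pin-transferred compounds, and grown at 37 °C for at least 48 hr. Viability was read as ATP luminescence.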
ClpP mod: qHTS Assay for Activators of ClpP | actives 1.9% (n = 340,000) | Potency, µM (titrated, usually from 57.5 µM), for inactives: top-dose activity change, negative = active | purified B. subtilis ClpP, FRET peptide cleavage, 20 min | ATP-dependent Clp protease proteolytic subunit (Bacillus subtilis (strain 168)), P80244; active means well fitted falling curve with a large enough effect; inconclusive means small, poorly fitted or top-dose-only effect; inactive means no such curve, though single readings can be large or run the other way; further: the source files actives as falling curves though it sought activators and does not explain the sign; nearly all actives have a fitted effect of over 65% in size
Target sequence (P80244 whole entry, looked up): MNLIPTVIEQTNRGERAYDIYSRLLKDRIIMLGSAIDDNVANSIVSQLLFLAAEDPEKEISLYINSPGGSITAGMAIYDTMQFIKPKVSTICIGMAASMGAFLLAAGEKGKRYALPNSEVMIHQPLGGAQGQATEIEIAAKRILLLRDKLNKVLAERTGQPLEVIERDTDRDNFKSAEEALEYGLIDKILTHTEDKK
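Buffer: 100 mM Tris/HCl pH8, 100 mM KCl, 0.05% low protease BSA, 2.5% glycerol, 0.01% Tween-20. ClpP 10 microg/mL final; 20 min RT; delta FRET normalized to ADEP and DMSO controls.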
DT40 TDP1 no CPT: qHTS for Inhibitors of human tyrosyl-DNA phosphodiesterase 1 (TDP1): qHTS in cells in absence of CPT | DT40 Tdp1-/- hTDP1 cells, no CPT, ATP luminescence, 48 h | Potency, µM (doses to about 46.2 µM), without a hit: at the highest dose activity change, negative = growth inhibition, most hits filed as inhibitors | actives 15% (n = 420,000) | AID 686978, 2013; further: on the % scale 0 is the no-effect control and ±100 the full control effect; nearly all actives have a fitted effect of over 55% in size
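Growth of hTDP1-complemented DT40 Tdp1-knockout cells is measured by ATP luminescence after at least 48 hr compound exposure at 37 °C, with DMSO substituting for the 20 nM CPT used in the parallel screen.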
* = called active by the depositor; u = inconclusive; x = not tested or not shown; [ ] = another dose, or the depositor's remark. Compounds with a hit are over-represented: about 17% of the library has one in this group of screens. Unless noted, the call rests on the fitted dose curve; in most records, active means well fitted curve in the direction sought with a large enough effect; inconclusive means small, poorly fitted or top-dose-only effect, or another doubt; inactive means no such curve, though single readings can be large; an effect the other way counts as inactive or inconclusive. Potency means the concentration at half of the fitted maximal effect.

SMILES	TDP1 inh	TDP1 cell CPT	ClpP mod	DT40 TDP1 no CPT
Cc1ccc(Cl)cc1NS(=O)(=O)c1ccc(N2CCCCS2(=O)=O)cc1	6.2%	u	-5.7%	11.6µM*
Cc1cc(-c2ccc(C)c(S(=O)(=O)Nc3cccc(C)n3)c2)on1	5.3%	2.6%	31.6µM*	u
O=C(NC1CC1)C1=C[C@H](c2ccc(C(F)(F)F)cc2)C[C@H](OCc2ccc(CO)cc2)O1	7.7%	-20.0%	1.5%	-25.7%
Cc1cc(C)n(-c2cc(N3CCN(S(=O)(=O)c4ccc(Cl)cc4)CC3)ccc2[N+](=O)[O-])n1	3.4%	7.31µM*	0.3%	6.51µM*
Nc1c(C(=O)c2ccccc2O)cnn1-c1ccc(S(=O)(=O)N2CCOCC2)cc1[N+](=O)[O-]	6.0%	x	x	x
CN(C)c1cccc(/C=C(\C#N)c2ccccc2)c1	1.3%	2.91µM*	-0.1%	2.31µM*
O=C(COC(=O)c1c2c(nc3ccccc13)/C(=C/c1ccco1)CC2)NC1CCCC1	x	16.4µM*	-4.2%	u
Cc1ccc(S(=O)(=O)c2ccc(C)cc2)cc1	-3.6%	0.6%	0.1%	-12.2%
O=C(CCCCCN1C(=O)c2cccc3cccc(c23)C1=O)NCc1cccnc1	5.1%	2.91µM*	x	u
O=S1(=O)c2ccccc2N(Cc2cccc(F)c2)c2ccccc21	-1.9%	u	-0.8%	u
Cc1ccc(C2=NN(CC(=O)NC(C)c3ccccc3)C(=O)CC2)cc1 (centres undefined)	2.6%	-7.7%	-1.2%	-3.9%
COc1ccc(C2N(Cc3ccccc3)CC(=O)N2/N=C(\C)c2ccccc2)cc1 (centres undefined)	-2.6%	-14.1%	15.8µM*	-7.7%
Cc1ccn2c(C(=O)CSc3ccc(Cl)cc3)c(C)nc2c1	0.0%	23.1µM*	-2.3%	20.6µM*
Cc1cccc(NC(=O)c2sc3nc(-c4cc5ccc(O)cc5oc4=O)[nH]c(=O)c3c2C)c1	-1.3%	20.6µM*	-4.8%	20.6µM*
Cc1ccc(N(CC(=O)NCC2CCCO2)C(=O)CCC(=O)Nc2nccs2)cc1C (centres undefined)	-2.8%	1.4%	x	-25.0%
C=CCn1c[n+](CC(=O)c2ccc(Br)s2)c2ccccc21	4.8%	20.6µM*	x	11.6µM*
COc1ccccc1C1NC(c2ccc3c(c2)OCO3)=CC(c2cc(Cl)ccc2O)N1 (centres undefined)	2.8%	7.94µM*	-16.1%	3.98µM*
Fc1ccc(-c2nc3c4ccccc4ccn3c2Cc2cccc(Cl)c2)cc1	x	16.4µM*	u	16.4µM*
COc1ccc2c(c1)c1nnc(SC)nc1n2Cc1ccccc1	x	10µM*	1.6%	11.2µM*
C[C@H]1CN=C(Nc2ccccc2)N1CC1CCC1	x	-0.9%	0.9%	1.4%
Cc1ccc(C)c(C(=O)CN2C(=O)c3ccccc3S2(=O)=O)c1	1.9%	-0.5%	1.7%	-2.4%
Cc1ccc(-c2nc3scc(CCNC(=O)c4cccc(Br)c4)n3n2)cc1	0.9%	u	-1.7%	u
COc1cc(/C=N/Nc2nc3ccccc3[nH]c2=O)ccc1O	-1.2%	-7.1%	x	-6.9%
O=C(OC1C2CCC1C1CN(CCc3ccccc3)CC12)c1ccccc1 (centres undefined)	7.6%	u	3.3%	16.4µM*
COc1ccc(-c2cc(C(=O)Nc3cc(OC)c(OC)c(OC)c3)no2)cc1OC	4.4%	u	-1.0%	u
CCOC(=O)c1c(NC(C)=O)sc2c(OCC(O)CNC(C)(C)C)c(Br)ccc12 (centres undefined)	-2.8%	u	-2.6%	10.3µM*
O=C(NS(=O)(=O)c1ccc(NC(=O)C2CCCO2)cc1)c1ccccc1 (centres undefined)	0.0%	8.0%	0.4%	4.0%
CCSc1nnc(NC(=O)c2csc3c2CCC(C)C3)s1 (centres undefined)	-1.0%	18.4µM*	-3.6%	u

High-throughput results (PubChem BioAssay)
